# Measurements as given in PubChem BioAssay (NCATS).
# A number with no mark means an inactive call. Results filed as inconclusive are left out. Activity calls are given as the source filed them. Unless noted, the call rests on the fitted dose curve; in most records, active means well fitted curve in the direction sought with a large enough effect; inconclusive means small, poorly fitted or top-dose-only effect, or another doubt; inactive means no such curve, though single readings can be large; an effect the other way counts as inactive or inconclusive.
# Biological target: Glucocorticoid receptor (Homo sapiens) (UniProt P04150)
# Experiment: GR-GFP Redistribution (AID 450;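 active means compounds whose dose series gives a full or clear partial fitted curve of increased nuclear translocation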; further: potency means the concentration at half of the fitted maximal effect)
# Settings: U2OS GR-GFP nuclear translocation, laser cytometry, 2 h
# Chain of Glucocorticoid receptor (Homo sapiens) (P04150 whole entry, looked up): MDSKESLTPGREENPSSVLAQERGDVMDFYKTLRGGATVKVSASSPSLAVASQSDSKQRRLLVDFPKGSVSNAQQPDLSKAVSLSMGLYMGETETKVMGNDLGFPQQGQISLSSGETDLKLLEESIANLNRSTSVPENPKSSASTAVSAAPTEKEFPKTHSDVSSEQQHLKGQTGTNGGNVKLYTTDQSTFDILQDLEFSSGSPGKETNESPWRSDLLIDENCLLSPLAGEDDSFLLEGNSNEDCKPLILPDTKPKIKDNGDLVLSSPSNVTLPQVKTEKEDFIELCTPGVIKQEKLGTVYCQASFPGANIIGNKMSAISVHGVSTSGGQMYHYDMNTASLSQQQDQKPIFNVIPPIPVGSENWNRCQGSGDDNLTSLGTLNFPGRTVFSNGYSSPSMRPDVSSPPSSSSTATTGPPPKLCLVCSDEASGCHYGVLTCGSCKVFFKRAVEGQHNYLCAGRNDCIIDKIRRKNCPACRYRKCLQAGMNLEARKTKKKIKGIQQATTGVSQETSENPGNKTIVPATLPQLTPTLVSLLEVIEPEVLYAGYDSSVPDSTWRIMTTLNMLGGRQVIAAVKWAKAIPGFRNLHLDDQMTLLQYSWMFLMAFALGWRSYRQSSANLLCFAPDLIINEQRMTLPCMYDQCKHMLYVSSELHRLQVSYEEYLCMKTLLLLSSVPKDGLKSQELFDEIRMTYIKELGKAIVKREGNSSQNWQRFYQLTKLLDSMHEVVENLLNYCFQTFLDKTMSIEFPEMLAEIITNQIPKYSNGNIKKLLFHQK
row,Compound,Potency [µM]
1,Cc1cccc(CNc2ncnc3ccc(-c4ccc5c(c4)OCO5)cc23)c1,> 46
2,c1cncc(CNc2ncnc3ccc(-c4cccnc4)cc23)c1,> 46
3,COc1cccc(-c2ccc3ncnc(N(C)Cc4ccco4)c3c2)c1,> 46
4,CN(Cc1ccco1)c1ncnc2ccc(-c3cccnc3)cc12,> 46
5,CN(Cc1ccco1)c1ncnc2ccc(-c3ccoc3)cc12,> 46
6,Cc1cccc(CNc2ncnc3ccc(-c4ccoc4)cc23)c1,> 46
7,COc1cccc(-c2ccc3ncnc(NCc4cccs4)c3c2)c1,> 46

# Biological target: Glucocorticoid receptor (Homo sapiens) (UniProt P04150)
# Experiment: GR-EFC Redistribution (AID 451; calls by dose curve; further: potency means the concentration at half of the fitted maximal effect)
# Settings: CHO-K1 GR-EFC translocation, beta-gal luminescence, 2 h
# Outline: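 CHO-K1 cells expressing nuclear EA and GR-ED fragments of b-gal; compounds titrated up to 46 uM final, 2 h at 37 C. GR nuclear translocation read as complemented b-gal luminescence after 1 h RT detection.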
row,Compound,Potency [µM]
1,Cc1cccc(CNc2ncnc3ccc(-c4cccnc4)cc23)c1,> 46
2,Cc1cccc(CNc2ncnc3ccc(-c4ccc5c(c4)OCO5)cc23)c1,> 46
3,c1cncc(CNc2ncnc3ccc(-c4cccnc4)cc23)c1,> 46
4,COc1cccc(-c2ccc3ncnc(N(C)Cc4ccco4)c3c2)c1,> 46
5,CN(Cc1ccco1)c1ncnc2ccc(-c3cccnc3)cc12,> 46
6,CN(Cc1ccco1)c1ncnc2ccc(-c3ccoc3)cc12,> 46
7,Cc1cccc(CNc2ncnc3ccc(-c4ccoc4)cc23)c1,> 46
8,COc1cccc(-c2ccc3ncnc(NCc4cccs4)c3c2)c1,> 46
9,c1nc(N2CCNCC2)c2cc(-c3ccc4c(c3)OCO4)ccc2n1,> 46

# Biological target: Mitogen-activated protein kinase 10 (Mus musculus) (UniProt Q61831)
# Experiment: JNK3 AlphaScreen Assay (AID 530; active means well fitted curve in either direction with a large enough effect, not every such curve was filed as active;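 further: kinase came from lysate of stimulated human HepG2 cells; signal reports phosphorylation of biotinylated GST-cJun 1-79 at Ser73 with 10 µM ATP; on the % scale 0 is the no-effect control and ±100 the full control effect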)
# Settings: JNK3 lysate, c-Jun phosphorylation; series mostly up to 57.1 µM; activity change, negative = inhibition: at the top concentration
# Outline: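 HepG2 lysate (IL-1b/TNFa pre-activated) + biotin-GST-cJun 1-79 + anti-pSer73 cJun; cpd titration, 15 min RT; ATP 10 uM start; Tris pH 7.6, MgCl2, DTT, vanadate; beads in EDTA buffer; AlphaScreen.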
row,Compound,"activity change, negative = inhibition [%]"
1,Cc1cccc(CNc2ncnc3ccc(-c4cccnc4)cc23)c1,-20.9
2,Cc1cccc(CNc2ncnc3ccc(-c4ccc5c(c4)OCO5)cc23)c1,-1.04
3,c1cncc(CNc2ncnc3ccc(-c4cccnc4)cc23)c1,-27
4,COc1cccc(-c2ccc3ncnc(N(C)Cc4ccco4)c3c2)c1,-6.75
5,CN(Cc1ccco1)c1ncnc2ccc(-c3cccnc3)cc12,-20
6,CN(Cc1ccco1)c1ncnc2ccc(-c3ccoc3)cc12,-13.4
7,Cc1cccc(CNc2ncnc3ccc(-c4ccoc4)cc23)c1,-10.3
8,COc1cccc(-c2ccc3ncnc(NCc4cccs4)c3c2)c1,1.62
9,c1nc(N2CCNCC2)c2cc(-c3ccc4c(c3)OCO4)ccc2n1,-5.02

# Biological target: 3',5'-cyclic-AMP phosphodiesterase 4B (Homo sapiens) (UniProt Q07343)
# Experiment: qHTS Assay for Inhibitors of PDE-IV (AID 607; active means well fitted activation curve with a large enough effect in the main read-out, with a control signal flat, not every such curve was filed as active; further: % of control where 0% means no effect)
# Settings: HEK293 ACTOne CNG channel cells, membrane potential fluorescence; series mostly up to 22.9 µM; activation (PDE inhibition): at the top concentration
# Outline: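 HEK293 ACTOne cells with CNG channel (1000/well), endogenous PDE4; membrane potential dye, compounds up to 22.9 uM final. Fluorescence Ex 535/Em 590; RO 20-1724 (100 uM final) as reference.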
# Chain of 3',5'-cyclic-AMP phosphodiesterase 4B (Homo sapiens) (Q07343 whole entry, looked up): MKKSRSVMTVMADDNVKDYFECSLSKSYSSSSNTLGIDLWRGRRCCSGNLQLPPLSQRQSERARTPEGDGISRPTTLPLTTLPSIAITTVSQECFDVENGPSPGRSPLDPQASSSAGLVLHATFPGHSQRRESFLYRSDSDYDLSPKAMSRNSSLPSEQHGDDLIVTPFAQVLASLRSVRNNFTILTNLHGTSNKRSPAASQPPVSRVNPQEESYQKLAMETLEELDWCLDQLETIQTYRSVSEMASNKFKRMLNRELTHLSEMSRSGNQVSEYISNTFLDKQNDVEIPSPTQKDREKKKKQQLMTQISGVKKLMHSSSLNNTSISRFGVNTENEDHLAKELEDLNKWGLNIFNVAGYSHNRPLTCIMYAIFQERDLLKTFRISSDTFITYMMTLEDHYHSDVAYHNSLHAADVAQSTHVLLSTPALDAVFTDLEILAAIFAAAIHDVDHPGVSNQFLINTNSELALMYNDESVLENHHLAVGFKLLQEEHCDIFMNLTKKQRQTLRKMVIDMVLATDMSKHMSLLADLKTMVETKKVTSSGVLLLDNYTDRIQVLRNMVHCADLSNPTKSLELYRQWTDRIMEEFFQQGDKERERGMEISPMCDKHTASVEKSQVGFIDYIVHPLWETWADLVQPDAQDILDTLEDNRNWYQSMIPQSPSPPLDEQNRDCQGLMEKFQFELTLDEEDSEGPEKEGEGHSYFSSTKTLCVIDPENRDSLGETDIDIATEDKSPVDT
row,Compound,activation (PDE inhibition) [%]
1,c1cncc(CNc2ncnc3ccc(-c4cccnc4)cc23)c1,-0.886
2,COc1cccc(-c2ccc3ncnc(N(C)Cc4ccco4)c3c2)c1,-2.38
3,c1nc(N2CCNCC2)c2cc(-c3ccc4c(c3)OCO4)ccc2n1,4.71

# Biological target: Cytochrome P450 3A4 (Homo sapiens) (UniProt P08684)
# Experiment: qHTS Assay for Inhibitors and Substrates of Cytochrome P450 3A4 (AID 884); further: potency means the concentration at half of the fitted maximal effect; nearly all actives have a fitted effect of over 50% in size
# Settings: recombinant CYP3A4, Luciferin-PPXE luminescence; series mostly up to 57.1 µM; activity change, negative = inhibition: at the top concentration
# Outline: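 Luminescent readout of luciferin produced by CYP3A4 (20 nM) dealkylation of Luciferin-PPXE, 25 uM (its KM). NADPH-driven reaction ran 60 min at RT after 10 min compound preincubation; data scaled to 57 uM ketoconazole as 100% inhibition.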
# Chain of Cytochrome P450 3A4 (Homo sapiens) (P08684 whole entry, looked up): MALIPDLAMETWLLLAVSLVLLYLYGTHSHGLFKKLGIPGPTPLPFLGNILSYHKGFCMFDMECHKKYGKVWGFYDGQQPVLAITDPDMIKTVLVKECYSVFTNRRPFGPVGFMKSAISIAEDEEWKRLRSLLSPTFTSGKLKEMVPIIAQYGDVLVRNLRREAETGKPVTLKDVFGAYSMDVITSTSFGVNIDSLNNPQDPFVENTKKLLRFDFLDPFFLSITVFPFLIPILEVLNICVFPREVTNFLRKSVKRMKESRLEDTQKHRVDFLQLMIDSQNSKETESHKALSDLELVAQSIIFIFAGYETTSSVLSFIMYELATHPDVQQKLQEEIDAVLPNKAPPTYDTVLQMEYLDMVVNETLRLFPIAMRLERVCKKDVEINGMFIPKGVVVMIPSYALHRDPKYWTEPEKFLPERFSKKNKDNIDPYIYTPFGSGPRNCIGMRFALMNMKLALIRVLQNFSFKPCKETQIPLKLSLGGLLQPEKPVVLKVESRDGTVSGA
row,Compound,Potency
1,Cc1cccc(CNc2ncnc3ccc(-c4ccc5c(c4)OCO5)cc23)c1,2 µM (active)
2,CN(Cc1ccco1)c1ncnc2ccc(-c3cccnc3)cc12,3.98 µM (active)
3,COc1cccc(-c2ccc3ncnc(NCc4cccs4)c3c2)c1,7.94 µM (active)

# Biological target: Cytochrome P450 3A4 (Homo sapiens) (UniProt P08684)
# Experiment: qHTS Assay for Activators of Cytochrome P450 3A4 (AID 885); further: nearly all actives have a fitted effect of over 65% in size
# Settings: recombinant CYP3A4, Luciferin-PPXE luminescence, 60 min; series mostly up to 57.1 µM; activity change, positive = activation: at the top concentration
# Outline: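 Human CYP3A4 dealkylates Luciferin-PPXE to luciferin, which luciferase detection converts to light. Substrate was at its KM (25uM), buffer 200mM KPO4, reaction 60 min at RT.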
row,Compound,"activity change, positive = activation [%]"
1,Cc1cccc(CNc2ncnc3ccc(-c4cccnc4)cc23)c1,-81
2,Cc1cccc(CNc2ncnc3ccc(-c4ccc5c(c4)OCO5)cc23)c1,-117
3,COc1cccc(-c2ccc3ncnc(N(C)Cc4ccco4)c3c2)c1,-61.6
4,CN(Cc1ccco1)c1ncnc2ccc(-c3cccnc3)cc12,-70.1
5,CN(Cc1ccco1)c1ncnc2ccc(-c3ccoc3)cc12,-69.2
6,COc1cccc(-c2ccc3ncnc(NCc4cccs4)c3c2)c1,-92.4

# Biological target: Cytochrome P450 2D6 (Homo sapiens) (UniProt P10635)
# Experiment: qHTS Assay for Inhibitors and Substrates of Cytochrome P450 2D6 (AID 891); further: potency means the concentration at half of the fitted maximal effect; nearly all actives have a fitted effect of over 60% in size
# Settings: recombinant CYP2D6, luciferin-ME EGE luminescence; series mostly up to 57.1 µM; activity change, negative = inhibition: at the top concentration
# Outline: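 Luminescent read-out of luciferin formed by 5 nM human CYP2D6 demethylating 30 uM Luciferin-ME EGE (Km level) over 60 min at room temperature after NADPH regeneration addition. Data normalized to full inhibition by 1.43 uM quinidine.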
# Chain of Cytochrome P450 2D6 (Homo sapiens) (P10635 whole entry, looked up): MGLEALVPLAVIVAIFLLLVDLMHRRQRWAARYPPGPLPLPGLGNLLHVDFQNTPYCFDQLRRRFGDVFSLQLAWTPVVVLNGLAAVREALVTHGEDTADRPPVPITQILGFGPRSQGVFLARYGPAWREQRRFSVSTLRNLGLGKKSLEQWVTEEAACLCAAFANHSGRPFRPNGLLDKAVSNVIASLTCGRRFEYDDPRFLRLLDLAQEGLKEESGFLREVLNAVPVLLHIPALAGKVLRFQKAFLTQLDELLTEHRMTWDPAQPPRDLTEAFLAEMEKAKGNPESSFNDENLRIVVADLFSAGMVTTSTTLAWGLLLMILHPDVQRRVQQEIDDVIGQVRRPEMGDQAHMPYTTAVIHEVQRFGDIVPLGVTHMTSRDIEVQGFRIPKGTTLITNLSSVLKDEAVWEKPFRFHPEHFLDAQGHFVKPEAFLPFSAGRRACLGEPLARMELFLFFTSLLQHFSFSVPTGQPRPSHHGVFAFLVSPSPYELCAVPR
row,Compound,Potency
1,Cc1cccc(CNc2ncnc3ccc(-c4ccc5c(c4)OCO5)cc23)c1,0.501 µM (active)
2,CN(Cc1ccco1)c1ncnc2ccc(-c3cccnc3)cc12,2 µM (active)
3,c1nc(N2CCNCC2)c2cc(-c3ccc4c(c3)OCO4)ccc2n1,2.51 µM (active)

# Biological target: Cytochrome P450 2C19 (Homo sapiens) (UniProt P33261)
# Experiment: qHTS Assay for Inhibitors and Substrates of Cytochrome P450 2C19 (AID 899); further: potency means the concentration at half of the fitted maximal effect; nearly all actives have a fitted effect of over 60% in size
# Settings: recombinant CYP2C19, luciferin-H EGE luminescence; series mostly up to 57.1 µM; activity, negative = inhibition: at the top concentration
# Outline: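 Luminescent read-out of luciferin formed from Luciferin-H EGE (10uM, equal to KM). Enzyme 5nM in 50mM KPO4; compound added, 10 min at 37C, then NADPH regenerating system for 60 min at 37C. Full inhibition defined by 57uM ketoconazole.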
# Chain of Cytochrome P450 2C19 (Homo sapiens) (P33261 whole entry, looked up): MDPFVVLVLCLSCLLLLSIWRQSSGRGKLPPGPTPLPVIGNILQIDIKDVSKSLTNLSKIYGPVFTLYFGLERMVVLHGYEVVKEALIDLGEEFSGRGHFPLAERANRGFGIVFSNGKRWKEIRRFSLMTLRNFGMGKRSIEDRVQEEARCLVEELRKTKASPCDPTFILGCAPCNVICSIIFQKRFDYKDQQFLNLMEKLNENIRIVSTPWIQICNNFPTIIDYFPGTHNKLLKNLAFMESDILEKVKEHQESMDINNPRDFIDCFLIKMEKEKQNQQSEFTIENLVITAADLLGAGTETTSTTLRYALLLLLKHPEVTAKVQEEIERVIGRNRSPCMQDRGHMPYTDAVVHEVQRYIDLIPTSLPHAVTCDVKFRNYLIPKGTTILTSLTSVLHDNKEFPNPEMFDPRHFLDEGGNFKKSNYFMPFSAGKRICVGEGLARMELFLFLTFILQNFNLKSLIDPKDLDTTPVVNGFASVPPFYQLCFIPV
row,Compound,Potency
1,Cc1cccc(CNc2ncnc3ccc(-c4ccc5c(c4)OCO5)cc23)c1,5.01 µM (active)
2,COc1cccc(-c2ccc3ncnc(N(C)Cc4ccco4)c3c2)c1,2 µM (active)
3,CN(Cc1ccco1)c1ncnc2ccc(-c3cccnc3)cc12,7.94 µM (active)
4,Cc1cccc(CNc2ncnc3ccc(-c4ccoc4)cc23)c1,7.94 µM (active)

# Tested on: not listed separately
# Experiment: Confirmation and Secondary Assay for Modulators of Hemoglobin Beta Chain Splicing at IVS2 654 locus (AID 910);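 further: HeLa cells stably carrying EGFP split by mutant beta-globin IVS2-654 intron; % of control where 0% means no effect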
# Settings: HeLa EGFP-654 splicing reporter, GFP fluorescence, 48 h; series mostly up to 38.3 µM; activation (splicing correction): at the top concentration
# Outline: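 HeLa cells stably expressing EGFP interrupted by β-globin IVS2-654 intron, seeded overnight in Opti-MEM/2% FCS, then treated 2 days at 37 °C. Restored splicing read as total peak GFP intensity per well by laser scanning cytometry (488 nm excitation, 500–520 nm emission); 500 nM antisense PNA as control.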
row,Compound,activation (splicing correction) [%]
1,Cc1cccc(CNc2ncnc3ccc(-c4cccnc4)cc23)c1,1.7
2,Cc1cccc(CNc2ncnc3ccc(-c4ccc5c(c4)OCO5)cc23)c1,0.185
3,c1cncc(CNc2ncnc3ccc(-c4cccnc4)cc23)c1,-0.704
4,CN(Cc1ccco1)c1ncnc2ccc(-c3cccnc3)cc12,2.23
5,Cc1cccc(CNc2ncnc3ccc(-c4ccoc4)cc23)c1,1.66
6,COc1cccc(-c2ccc3ncnc(NCc4cccs4)c3c2)c1,-0.313
7,c1nc(N2CCNCC2)c2cc(-c3ccc4c(c3)OCO4)ccc2n1,1.28

# Tested on: not listed separately
# Experiment: Confirmation and Secondary Assay for Modulators of Hemoglobin Beta Chain Splicing at IVS2 705 locus (AID 930);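 further: HeLa cells stably expressing the EGFP-705 splicing reporter; GFP fluorescence per well restored by corrected splicing of the IVS2-705 intron in EGFP; % of control where 0% means no effect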
# Settings: HeLa EGFP-705 splicing reporter, GFP fluorescence, 48 h; series mostly up to 38.3 µM; activation: at the top concentration
# Outline: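 Fluorescence gain (488 nm laser, 500-520 nm PMT) reflects restored correct splicing of a mutant IVS2-705 intron inside EGFP in stably transfected HeLa cells after 2-day compound treatment.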
row,Compound,activation [%]
1,Cc1cccc(CNc2ncnc3ccc(-c4cccnc4)cc23)c1,0.15
2,Cc1cccc(CNc2ncnc3ccc(-c4ccc5c(c4)OCO5)cc23)c1,0.483
3,c1cncc(CNc2ncnc3ccc(-c4cccnc4)cc23)c1,-0.902
4,CN(Cc1ccco1)c1ncnc2ccc(-c3cccnc3)cc12,0.0739
5,Cc1cccc(CNc2ncnc3ccc(-c4ccoc4)cc23)c1,0.473
6,COc1cccc(-c2ccc3ncnc(NCc4cccs4)c3c2)c1,0.0305
7,c1nc(N2CCNCC2)c2cc(-c3ccc4c(c3)OCO4)ccc2n1,-0.0395
